Reference: PubChem BioAssay (Tox21)
Several values for one entry are separate records, joined by “and”; a condition that tells them apart may be missing. Equal entries are not always repeated. Results filed as inconclusive are left out. Activity calls are given as the source filed them. Unless noted, calls come from the whole dose curve.

Legend:
[1] = Nuclear factor erythroid 2-related factor 2/antioxidant responsive element (Nrf2/ARE) small molecule agonists: qHTS cell viability counter screen in human keratinocytes (AID 1919968; active = well fitted curve in the direction sought with a large enough effect in the repeat runs; an effect the other way counts as inactive or inconclusive; note: nearly all actives have a fitted effect of over 55% in size)
Summary of the method: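 Stably transfected HaCaT (KeratinoSens), 1,500/well. Test agents in DMSO were applied for 23 h, 37 C/5% CO2. CellTiter-Fluor was incubated 1 h before the fluorescence read.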

[2] = biological target: Gonadotropin-releasing hormone receptor (Homo sapiens) (UniProt P30968); experiment: Human gonadotropin-releasing hormone receptor (GnRHR) small molecule agonists, calcium flux assay in GnRHR-HEK293 cells (AID 1920063); note: nearly all actives have a fitted effect of over 35% in size
Summary of the method: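 Stable human GnRHR HEK293 line. 18 h plating, then calcium dye for 1 h at 37 C. Agonist-mode compound addition from DMSO stocks; fluorescence monitored 3 min.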

[3] = biological target: KiSS-1 receptor (Homo sapiens) (UniProt Q969F8); experiment: Human kisspeptin (KISS1R) small molecule agonists, calcium flux assay in KISS1R-HEK293 cells (AID 1920064; active = well fitted curve in the direction sought with a large enough effect in the repeat runs; an effect the other way counts as inactive or inconclusive)
Summary of the method: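 After overnight (18 h) culture at 37 C/5% CO2, human KISS1R-HEK293 cells received calcium dye for 1 h, then test compound; emission at 540 nm (excitation 480 nm) was tracked for 3 min.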

[4] = G protein-coupled receptor (GPCR) small molecule agonists, calcium flux assay: HEK293 wild type cell line counter screen (AID 1920065)
Summary of the method: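 Following 18 h incubation at 37 C/5% CO2, plates got calcium dye for 1 h; compounds, ATP or DMSO were then pinned in and fluorescence followed kinetically (480/540 nm).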

[5] = p53 small molecule agonists, cell-based qHTS assay with human liver microsomes (AID 1963577);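 note: p53 response element beta-lactamase reporter cells with liver microsomes plus NADPH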
Summary of the method: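 Reporter activation was measured by LiveBLAzer fluorescence intensity in p53RE-bla cells, which had been exposed to compounds for 16 h at 37 C alongside 0.5 mg/mL human liver microsomes and 0.5 mg/mL NADPH (final concentrations).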

[6] = p53 small molecule agonists, cell-based qHTS assay with rat liver microsomes (AID 1963578)
Summary of the method: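 Compound in DMSO added to p53RE-bla cells 5 h post-plating; rat microsomes/NADPH 0.5 mg/mL final; 16 h, 37 C; LiveBLAzer 2 h RT.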

[7] = p53 small molecule agonists, cell-based qHTS assay with human liver microsomes: qHTS cell viability counter screen (AID 1963579); note: nearly all actives have a fitted effect of over 45% in size
Summary of the method: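 HLM-supplemented (0.5 mg/mL final) and NADPH-supplemented (0.5 mg/mL final) p53RE-bla cultures, 4,000 cells per well, were dosed with compounds in DMSO for 16 h at 37 C; luminescent ATP detection (CellTiter-Glo, 30 min, room temperature) quantified surviving cells.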

[8] = p53 small molecule agonists, cell-based qHTS assay with rat liver microsomes: qHTS cell viability counter screen (AID 1963580); note: nearly all actives have a fitted effect of over 45% in size
Summary of the method: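 After the beta-lactamase ratio was read, CellTiter-Glo was added to the same wells and luminescence measured at 30 min; cells had been treated 16 h at 37 C with compounds, rat liver microsomes and NADPH (0.5 mg/mL final each).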

[9] = p53 small molecule agonists, cell-based qHTS assay: qHTS cell viability counter screen (AID 1963581); note: nearly all actives have a fitted effect of over 45% in size
Summary of the method: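 qHTS counter screen: 16 h compound exposure at 37 C of p53RE-bla HCT-116 cells (4,000 per well, seeded 5 h prior), cell viability by ATP luminescence.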

[10] = p53 small molecule agonists, cell-based qHTS assay (AID 1963582; active = well fitted activation curve with a large enough effect in the signal ratio in the repeat runs, not every such curve was filed as active; the % refers to the signal ratio)
Summary of the method: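 Measured: fluorescence from cleaved LiveBLAzer substrate. System: p53RE-bla cells, 16 h compound treatment at 37 C, 2 h substrate step at room temperature.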

[11] = biological target: 5-hydroxytryptamine receptor 2A (Homo sapiens) (UniProt P28223); experiment: 5-hydroxytryptamine receptor 2A (HTR2A) small molecule antagonists, cell-based qHTS assay (AID 1963586); note: nearly all actives have a fitted effect of over 45% in size; note: potency is the fitted concentration of half-maximal effect
Summary of the method: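 CHO cells stably expressing human HTR2A were plated for 18 h at 37 C, then loaded with calcium dye for 1 h. Compounds were preincubated 5 min at room temperature before DOI (4 nM solution) was added. Kinetic fluorescence was read for 3 min.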

[12] = biological target: 5-hydroxytryptamine receptor 2A (Homo sapiens) (UniProt P28223); experiment: 5-hydroxytryptamine receptor 2A (HTR2A) small molecule agonists, cell-based qHTS assay (AID 1963587); note: nearly all actives have a fitted effect of over 30% in size
Summary of the method: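 CHO cells stably expressing human HTR2A, plated 18 h, loaded with calcium dye 1 h at 37 C. Agonist mode: compounds added and intracellular calcium fluorescence recorded kinetically for 2 min at 1 sec intervals.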

[13] = biological target: Muscarinic acetylcholine receptor M1 (Homo sapiens) (UniProt P11229); experiment: Cholinergic receptor muscarinic 1 (CHRM1) small molecule antagonists, cell-based qHTS assay (AID 1963588); note: nearly all actives have a fitted effect of over 40% in size; note: potency is the fitted concentration of half-maximal effect
Summary of the method: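 Compounds were tested at 15 concentrations in three independent runs. Dye-loaded CHRM1-CHO cells were exposed 5 min at room temperature before stimulation by acetylcholine added at 50nM. Intracellular calcium was read kinetically on FDSS for 3 min.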

[14] = biological target: Muscarinic acetylcholine receptor M1 (Homo sapiens) (UniProt P11229); experiment: Cholinergic receptor muscarinic 1 (CHRM1) small molecule agonists, cell-based qHTS assay (AID 1963589); note: nearly all actives have a fitted effect of over 35% in size
Summary of the method: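 Kinetic fluorescence (1 s intervals) of calcium-sensitive dye in human M1 CHO cells after compound addition; cells pre-incubated 18 h at 37 C/5% CO2 and dye-loaded 1 h.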

[15] = cAMP Responsive Elements (CRE) small molecule agonists, cell-based qHTS assay (AID 1963590)
Summary of the method: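 Test agents in DMSO were incubated 3 h at 37 C/5% CO2 with CRE-bla HEK 293T cells seeded 18 h earlier; LiveBLAzer B/G FRET substrate was added and read after 2 h at room temperature.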

[16] = cAMP Responsive Elements (CRE) small molecule antagonists, cell-based qHTS assay (AID 1963591; active = well fitted inhibition curve with a large enough effect in the signal ratio in the repeat runs, not every such curve was filed as active; the % refers to the signal ratio)
Summary of the method: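 Reporter line CRE-bla HEK 293T in dialyzed-FBS DMEM; cells preincubated 18 h, treated 3 h with compound plus NKH477 (0.25 uM final); LiveBLAzer FRET, 2 h RT.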

[17] = biological target: Beta-2 adrenergic receptor (Homo sapiens) (UniProt P07550); experiment: Adrenergic beta2 receptor (ADRB2) small molecule antagonists, cell-based qHTS assay (AID 1963592); note: series mostly up to about 92 µM; nearly all actives have a fitted effect of over 50% in size
Summary of the method: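 Assay format: CHO-ADRB2 cells, 18-20hr seeding at 37C/5% CO2, then compound plus 1nM isoproterenol agonist mix for 0.5hr RT. Homogeneous time-resolved fluorescence cAMP detection after 1hr, expressed as 665/615 nm ratio.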

[18] = biological target: Beta-2 adrenergic receptor (Homo sapiens) (UniProt P07550); experiment: Adrenergic beta2 receptor (ADRB2) small molecule agonists, cell-based qHTS assay (AID 1963593);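 note: CHO cells stably overexpressing human ADRB2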
Summary of the method: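 CHO cells stably over-expressing ADRB2 were plated overnight at 37C, then dosed with compounds plus a stimulation mix containing 100uM IBMX and 25uM Ro-20-1724 for 0.5hr at room temperature. cAMP was measured by HTRF competition, 1hr.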

[19] = biological target: D(2) dopamine receptor (Homo sapiens) (UniProt P14416); experiment: Dopamine D2 receptor (DRD2) small molecule agonists, cell-based qHTS assay (AID 1963594); note: nearly all actives have a fitted effect of over 35% in size
Summary of the method: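 HEK293 cells stably expressing human DRD2, pre-treated with PDE inhibitor Ro20-1724 (0.1 mM final) and compound 10 min at room temperature, then stimulated with NKH477 (200nM […]) for 30 min. cAMP read by HTRF (665/620 nm).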

[20] = biological target: D(2) dopamine receptor (Homo sapiens) (UniProt P14416); experiment: Dopamine D2 receptor (DRD2) small molecule antagonists, cell-based qHTS assay (AID 1963595; active = well fitted inhibition curve with a large enough effect in the signal ratio in the repeat runs, with a control signal flat; the % refers to the signal ratio)
Summary of the method: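 HEK293 cells stably expressing DRD2, preincubated with 0.1 mM Ro20-1724 and compounds 10 min, were stimulated with 200 nM NKH477 plus 12 nM quinpirole for 30 min at room temperature; cAMP measured by HTRF (665/620 nm).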

Measured: Potency

Gonadotropin-releasing hormone receptor (Homo sapiens), sequence (P30968 whole entry, looked up): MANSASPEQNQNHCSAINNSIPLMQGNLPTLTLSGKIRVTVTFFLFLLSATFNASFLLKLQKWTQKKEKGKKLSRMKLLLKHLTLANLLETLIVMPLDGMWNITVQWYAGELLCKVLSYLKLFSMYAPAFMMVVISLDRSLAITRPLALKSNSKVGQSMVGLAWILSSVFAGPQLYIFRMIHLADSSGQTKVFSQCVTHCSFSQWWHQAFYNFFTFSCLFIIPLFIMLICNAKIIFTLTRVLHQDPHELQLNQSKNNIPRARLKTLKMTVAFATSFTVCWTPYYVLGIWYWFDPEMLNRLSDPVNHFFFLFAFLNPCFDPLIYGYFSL
5-hydroxytryptamine receptor 2A (Homo sapiens), sequence (P28223 whole entry, looked up): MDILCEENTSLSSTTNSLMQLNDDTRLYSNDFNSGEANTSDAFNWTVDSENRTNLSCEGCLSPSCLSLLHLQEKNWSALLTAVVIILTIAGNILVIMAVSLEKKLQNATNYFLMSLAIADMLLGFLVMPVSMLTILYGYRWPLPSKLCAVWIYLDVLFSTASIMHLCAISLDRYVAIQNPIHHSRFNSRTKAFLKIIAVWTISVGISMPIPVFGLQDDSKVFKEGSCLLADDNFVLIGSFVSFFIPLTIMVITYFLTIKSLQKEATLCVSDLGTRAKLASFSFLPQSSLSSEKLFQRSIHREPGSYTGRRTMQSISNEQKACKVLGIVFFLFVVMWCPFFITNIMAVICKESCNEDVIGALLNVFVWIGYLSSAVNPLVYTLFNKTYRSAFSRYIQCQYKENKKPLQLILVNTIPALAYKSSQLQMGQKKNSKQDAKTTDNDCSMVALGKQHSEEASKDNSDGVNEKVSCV
Beta-2 adrenergic receptor (Homo sapiens), sequence (P07550 whole entry, looked up): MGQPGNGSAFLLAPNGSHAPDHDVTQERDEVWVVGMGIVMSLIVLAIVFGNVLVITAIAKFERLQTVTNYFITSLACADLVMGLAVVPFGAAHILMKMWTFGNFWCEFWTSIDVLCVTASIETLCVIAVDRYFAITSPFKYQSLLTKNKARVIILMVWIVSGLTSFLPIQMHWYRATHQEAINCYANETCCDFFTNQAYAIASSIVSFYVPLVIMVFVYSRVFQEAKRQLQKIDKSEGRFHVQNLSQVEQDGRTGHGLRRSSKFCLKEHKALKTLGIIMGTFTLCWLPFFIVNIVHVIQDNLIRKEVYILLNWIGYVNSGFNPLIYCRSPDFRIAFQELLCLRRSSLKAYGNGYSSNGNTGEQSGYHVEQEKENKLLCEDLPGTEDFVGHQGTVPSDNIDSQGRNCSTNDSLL
D(2) dopamine receptor (Homo sapiens), sequence (P14416 whole entry, looked up): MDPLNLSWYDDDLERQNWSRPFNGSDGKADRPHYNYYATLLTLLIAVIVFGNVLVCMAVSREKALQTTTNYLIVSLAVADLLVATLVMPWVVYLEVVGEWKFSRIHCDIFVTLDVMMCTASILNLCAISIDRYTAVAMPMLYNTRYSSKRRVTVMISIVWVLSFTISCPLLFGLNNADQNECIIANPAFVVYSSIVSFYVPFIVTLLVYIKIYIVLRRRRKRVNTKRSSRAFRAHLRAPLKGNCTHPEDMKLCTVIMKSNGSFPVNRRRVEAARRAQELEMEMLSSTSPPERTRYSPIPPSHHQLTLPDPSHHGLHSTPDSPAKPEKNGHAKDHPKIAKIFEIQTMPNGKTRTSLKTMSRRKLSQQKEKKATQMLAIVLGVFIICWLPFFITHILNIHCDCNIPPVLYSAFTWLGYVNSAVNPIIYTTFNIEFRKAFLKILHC
KiSS-1 receptor (Homo sapiens), sequence (Q969F8 whole entry, looked up): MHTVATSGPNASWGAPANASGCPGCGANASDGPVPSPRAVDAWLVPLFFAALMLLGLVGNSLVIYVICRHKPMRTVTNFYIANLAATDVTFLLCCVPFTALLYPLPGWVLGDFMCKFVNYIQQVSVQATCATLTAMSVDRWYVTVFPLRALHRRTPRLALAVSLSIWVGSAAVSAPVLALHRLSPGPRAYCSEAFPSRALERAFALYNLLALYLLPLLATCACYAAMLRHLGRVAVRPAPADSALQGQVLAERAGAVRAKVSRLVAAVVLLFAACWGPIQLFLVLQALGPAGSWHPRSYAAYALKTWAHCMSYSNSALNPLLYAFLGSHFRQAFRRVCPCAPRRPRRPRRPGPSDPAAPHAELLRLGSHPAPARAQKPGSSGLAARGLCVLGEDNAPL
Muscarinic acetylcholine receptor M1 (Homo sapiens), sequence (P11229 whole entry, looked up): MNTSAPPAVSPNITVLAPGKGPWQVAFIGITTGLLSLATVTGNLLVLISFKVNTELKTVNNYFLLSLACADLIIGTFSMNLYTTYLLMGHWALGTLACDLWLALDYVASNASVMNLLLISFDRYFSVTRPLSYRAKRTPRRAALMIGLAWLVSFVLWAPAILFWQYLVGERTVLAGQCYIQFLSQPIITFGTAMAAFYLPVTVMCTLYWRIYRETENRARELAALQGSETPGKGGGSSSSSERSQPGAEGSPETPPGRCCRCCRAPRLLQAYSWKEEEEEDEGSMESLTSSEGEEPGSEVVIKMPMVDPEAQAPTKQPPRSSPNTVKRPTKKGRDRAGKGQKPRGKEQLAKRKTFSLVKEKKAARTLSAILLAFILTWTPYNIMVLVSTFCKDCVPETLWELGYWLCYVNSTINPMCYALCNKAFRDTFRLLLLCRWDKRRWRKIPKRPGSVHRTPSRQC

CCCCCCN
not listed: [20]
inactive: all other assays above

CCC(C)=O
inactive: all assays above

O=c1[nH]c(=O)c2ccccc2o1
not listed: [2] | [4] | [5] | [19]
inactive: all other assays above

O=C(c1ccccc1)C1(O)CCCCC1
not listed: [12]
inactive: all other assays above

Nc1c(Br)cc([N+](=O)[O-])cc1Br
not listed: [2] | [3] | [11]
inactive: all other assays above

CC#N
not listed: [17] | [18] | [20]
inactive: all other assays above

CN1CCOCC1
not listed: [13] | [17]
inactive: all other assays above

O=C(O)CCc1ccccc1
not listed: [15] | [19]
inactive: all other assays above

CC(=O)OCC(=O)Nc1cc(C#N)cc(NC(=O)COC(C)=O)c1Cl
not listed: [19]
inactive: all other assays above

Cc1ccccc1C(N)=O
inactive: all assays above

C=C(C)[C@H]1CC=C(C)C(=O)C1
not listed: [2] | [5] | [6] | [7] | [10] | [11] | [18]
inactive: all other assays above

O=C(Oc1ccccc1)c1ccc(O)cc1
active: [11] 26.7 µM and 13.3 µM
not listed: [15] | [18]
inactive: all other assays above

CCN(CC)c1ccc(C=O)c(O)c1
not listed: [2] | [3]
inactive: all other assays above

CN(C)CCOC(c1ccc(Cl)cc1)c1ccccn1 (stereo unspecified)
active: [13] 4.6 µM
not listed: [20]
inactive: all other assays above

O=C(O)c1ccc(CO)o1
inactive: all assays above
